This is part of a sample that, as a whole, favours compounds with a hit. Of some 83,000 tested, about 20% had one in any assay.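 Results are percent growth after 48 hours of single-concentration exposure. 100 means growth as in untreated cells, lower positive values show inhibition; negative values down to -100 show cell death.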 Activity calls are given as the source filed them. How the source made its calls: active means growth percent below 10; inactive means the rest.

The subject of one assay is 786-0 renal. Nature of the assay: NCI-60 one-dose screen, 48 h (100 = growth as untreated, 0 = no growth, -100 = all killed). To be noted: 10 µM unless noted.
Regarding `O=C(CNC(=O)c1cccc2ccccc12)Nc1ccccc1Oc1cccc(O)c1`, the growth is 19.6% [5 µM] (inactive).
Turning to `CCN(CC)CCNCC(=O)Oc1ccc(/C=C/C(=O)CC(=O)/C=C/c2ccc(OC(=O)CNCCN(CC)CC)c(OC)c2)cc1OC`, the growth was -34.9% (active).
As to `COc1ccc(-c2cc(-c3nnc(SCC(=O)Nc4ccc(C(C)=O)cc4)n3-c3ccccc3)c3ccccc3n2)cc1OC`, the growth is 97.1% (inactive).
Consider `COc1ccc2c(c1)[n+](=O)c(C(=O)/C=C/c1cc(OC)c(OC)c(OC)c1)c(C)n2[O-]`, for which the growth is 70.9% (inactive).
`COc1ccc(-c2nc3sc4c(c3c(=O)[nH]2)CCCCCC4)cc1`: the growth is 80.1% (inactive).
`CC(=O)Nc1c(Cl)cc2c(c1Cl)Cc1cc([N+](=O)[O-])ccc1-2`: the growth is 77.9% (inactive).
Still for that read-out and setting: the value for `CCN(CC)CCCCCCCNc1c2ccc(Cl)cc2nc2ccc(OC)cc12` was -57.5% (active); that for `COc1cc(/C=C/c2cc(/C=C/c3ccc(O)c(OC)c3)n(C(=O)c3ccc(Cl)cc3)n2)ccc1O` was 19.5% (inactive); that for `Cc1n(Cc2ccc3ccccc3c2)c2ccccc2[n+]1Cc1ccc2ccccc2c1` was -92.8% (active).
With `CCn1cnc(C[C@H](NC(=O)[C@H](CCCCNC(=O)Nc2cc(C(F)(F)F)cc(C(F)(F)F)c2)NC(=O)Nc2cc(C(F)(F)F)cc(C(F)(F)F)c2)C(=O)OC)c1`, the growth is -54.3% [100 µM] (active).
In the case of `O=C(Nc1cccc(-n2cc(-c3ccncc3)c(-c3cc(O)cc(Cl)c3)n2)c1)Nc1ccc(Cl)c(Cl)c1`, the growth was -72.1% (active).
On the same count and under the same terms, the value for `Oc1ccc(/C=N/Nc2nc3ccccc3s2)c(O)c1` was 38.3% (inactive); that for `Cc1csc(C#Cc2cncc(O)c2)n1` was 105% (inactive); that for `COc1cc(/C=C/C(=O)CC(=O)/C=C/c2ccc(OC(=O)CCNC34CC5CC(CC(C5)C3)C4)c(OC)c2)ccc1OC(=O)CCNC12CC3CC(CC(C3)C1)C2` was 16.7% (inactive).
Take `N/C(=N\C(N)=N\c1nc2ccccc2s1)c1ccnc(Cl)c1`: the growth was 41.1% (inactive).
Consider `COc1ccc(NS(=O)(=O)N2CCCCC2)cc1`, for which the growth is 109% (inactive).
`C=C1CCC2C(C)(COC(=O)CC)C(OC(=O)CC)CCC2(C)C1C/C=C1/C(=O)OCC1OC(=O)CC` (configuration not stated): the growth was -97.4% (active).
`Cc1[nH]ccc2cc3nc4ccccc4c3cc12`: the growth was 44.7% (inactive).
On the same count and under the same terms, with `CC(C)=CCCC(C)c1ccc(C)c2c1OCN(CC1CCNCC1)C2` (configuration not stated) the figure was -60.1% (active); with `COc1ccc2c(c1)sc1nc(-c3ccc(N(C)C)cc3)cn12`, 89.7% (inactive).
Same read-out and setting: with `COc1cc(/C=C/C(=O)C(C(=O)/C=C/c2ccc(OC(=O)CCNc3nnc(C)s3)c(OC)c2)C(=O)CCNc2nnc(C)s2)ccc1OC(=O)CCNc1nnc(C)s1` the figure was -38% (active); with `O=C(O)c1ccc2cccnc2c1O`, 7.02% (active); with `CC[C@@H](c1ccc(O)c(O)c1)[C@@H](CC)c1ccc(O)c(O)c1`, 100% (inactive).
The same measure, in the same setting: the value for `Cc1ccc(NC(=O)c2sc3nc4c(cc3c2N)C(=O)CCC4)cc1` was 94.5% (inactive).
Turning to `CCOC(=O)/C=C1/SC(=Nc2ccc(C#N)cc2)N(Cc2ccco2)C1=O`, the growth is 34.6% (inactive).
On to `COP(=O)(OC)C(c1ccc(O)cc1)(c1ccc(O)cc1)c1ccc(O)cc1`, for which the growth is 82.4% (inactive).
As to `COc1ccccc1-n1c(-c2ccc(O)cc2C)cn2c3c(=O)[nH]c(=O)n(C)c3nc12`, the growth was 72.2% (inactive).

The next assay relates to COLO 205 colon. The assay is described as above. To be noted: 10 µM unless noted.
As for `COc1ccc2ncccc2c1Cc1c(OC)ccc2ncccc12`, the growth is 79.9% (inactive).
As for `COc1cc(C2CC(C3C(=O)N(C)C(=O)N(C)C3=O)=NN2c2cc(Cl)cc(Cl)c2)cc(OC)c1OC` (configuration not stated), the growth is 99.7% (inactive).
`Cc1sc2nc(NCc3ccccc3)[nH]c(=O)c2c1C`: the growth was 34.7% (inactive).
Still for that read-out and setting: the value for `Cc1cc2c(cc1C)[n+](Cc1ccc3ccccc3n1)cn2Cc1ccc2ccccc2n1` was -61.5% (active); that for `COc1cc(/C=C2\CN(S(=O)(=O)c3ccc(C)cc3)C/C(=C\c3cc(CN4CCOCC4)c(O)c(OC)c3)C2=O)cc(CN2CCOCC2)c1O` was -25.5% (active).
As to `O=C1NCCc2c1noc2-c1ccccc1`, the growth was 103% (inactive).
For `C[C@]12CCC(=O)C=C1CC[C@H]1[C@@H]3C[C@@H](O)[C@](O)(C(=O)CO)[C@@]3(C)C[C@H](O)[C@@]12F`, the growth is 103% (inactive).
As to `C/C(=C\CCc1ccsc1)CC/C=C(\C)CCCN1CCSCC1`, the growth was 85.6% (inactive).
Same read-out and setting: the value for `COC(=O)Nc1ccc2ccc3c(NC(=O)OC)ccc4ccc1c2c43` (tested in a mixture with another compound) was 30.8% (inactive); that for `O=C(Nc1nc2c(C(F)(F)F)cccc2s1)c1cc(Cl)ccc1O` was -69.9% (active); that for `COc1cc(C2=NN(C=O)C(c3cccc(Nc4ccnc5cc(Cl)ccc45)c3)C2)cc(OC)c1OC` (configuration not stated) was 66.1% (inactive).
Turning to `COc1cccc(-c2nc(-c3ccc(N)cc3)co2)c1`, the growth was 141% (inactive).
In the case of `C[C@@H]1[C@H]2[C@H](C=C3[C@@H]4CC[C@H]5Cc6nc7c(nc6C[C@]5(C)[C@H]4C[C@@H](O)[C@@]32C)C[C@@H]2CC[C@H]3C4=C[C@@H]5O[C@@]6(CC[C@](C)(CO)O6)[C@@H](C)[C@@]5(O)[C@@]4(C)[C@H](O)C[C@@H]3[C@@]2(C)C7)O[C@]12CCC(C)(C)O2`, the growth was -39.3% (active).
As for `O=C(CNC(=O)c1cccc2ccccc12)Nc1ccccc1Oc1cccc(O)c1`, the growth is 33.8% [5 µM] (inactive).
Regarding `CCN(CC)CCNCC(=O)Oc1ccc(/C=C/C(=O)CC(=O)/C=C/c2ccc(OC(=O)CNCCN(CC)CC)c(OC)c2)cc1OC`, the growth is 17.1% (inactive).
As to `COc1ccc(-c2cc(-c3nnc(SCC(=O)Nc4ccc(C(C)=O)cc4)n3-c3ccccc3)c3ccccc3n2)cc1OC`, the growth is 98.8% (inactive).
Still for that read-out and setting: with `COc1ccc2c(c1)[n+](=O)c(C(=O)/C=C/c1cc(OC)c(OC)c(OC)c1)c(C)n2[O-]` the figure was 58.9% (inactive); with `COc1ccc(-c2nc3sc4c(c3c(=O)[nH]2)CCCCCC4)cc1`, 35.4% (inactive).
For the molecule `CC(=O)Nc1c(Cl)cc2c(c1Cl)Cc1cc([N+](=O)[O-])ccc1-2`, the growth is 103% (inactive).
`CCN(CC)CCCCCCCNc1c2ccc(Cl)cc2nc2ccc(OC)cc12`: the growth was -92.5% (active).
Turning to `COc1cc(/C=C/c2cc(/C=C/c3ccc(O)c(OC)c3)n(C(=O)c3ccc(Cl)cc3)n2)ccc1O`, the growth was 98.7% (inactive).
For `Cc1n(Cc2ccc3ccccc3c2)c2ccccc2[n+]1Cc1ccc2ccccc2c1`, the growth was -77.1% (active).
For the molecule `CCn1cnc(C[C@H](NC(=O)[C@H](CCCCNC(=O)Nc2cc(C(F)(F)F)cc(C(F)(F)F)c2)NC(=O)Nc2cc(C(F)(F)F)cc(C(F)(F)F)c2)C(=O)OC)c1`, the growth was -100% [100 µM] (active).
Consider `O=C(Nc1cccc(-n2cc(-c3ccncc3)c(-c3cc(O)cc(Cl)c3)n2)c1)Nc1ccc(Cl)c(Cl)c1`, for which the growth is 22.4% (inactive).
Turning to `Oc1ccc(/C=N/Nc2nc3ccccc3s2)c(O)c1`, the growth is 89.3% (inactive).
As for `Cc1csc(C#Cc2cncc(O)c2)n1`, the growth is 105% (inactive).
The same measure, in the same setting: the value for `COc1cc(/C=C/C(=O)CC(=O)/C=C/c2ccc(OC(=O)CCNC34CC5CC(CC(C5)C3)C4)c(OC)c2)ccc1OC(=O)CCNC12CC3CC(CC(C3)C1)C2` was 45.9% (inactive).
`N/C(=N\C(N)=N\c1nc2ccccc2s1)c1ccnc(Cl)c1`: the growth was 18.1% (inactive).
The same measure, in the same setting: with `COc1ccc(NS(=O)(=O)N2CCCCC2)cc1` the figure was 105% (inactive); with `C=C1CCC2C(C)(COC(=O)CC)C(OC(=O)CC)CCC2(C)C1C/C=C1/C(=O)OCC1OC(=O)CC` (configuration not stated), -28.1% (active); with `Cc1[nH]ccc2cc3nc4ccccc4c3cc12`, -5.37% (active).
For the molecule `CC(C)=CCCC(C)c1ccc(C)c2c1OCN(CC1CCNCC1)C2` (configuration not stated), the growth was 75.9% (inactive).
In the case of `COc1ccc2c(c1)sc1nc(-c3ccc(N(C)C)cc3)cn12`, the growth is 93.7% (inactive).
As for `COc1cc(/C=C/C(=O)C(C(=O)/C=C/c2ccc(OC(=O)CCNc3nnc(C)s3)c(OC)c2)C(=O)CCNc2nnc(C)s2)ccc1OC(=O)CCNc1nnc(C)s1`, the growth is -26.3% (active).
Same read-out and setting: the value for `O=C(O)c1ccc2cccnc2c1O` was -70.9% (active).
Take `CC[C@@H](c1ccc(O)c(O)c1)[C@@H](CC)c1ccc(O)c(O)c1`: the growth is 9.38% (active).
In the case of `Cc1ccc(NC(=O)c2sc3nc4c(cc3c2N)C(=O)CCC4)cc1`, the growth was 23.9% (inactive).
Regarding `CCOC(=O)/C=C1/SC(=Nc2ccc(C#N)cc2)N(Cc2ccco2)C1=O`, the growth was 50.2% (inactive).
As for `COP(=O)(OC)C(c1ccc(O)cc1)(c1ccc(O)cc1)c1ccc(O)cc1`, the growth was 123% (inactive).
For `COc1ccccc1-n1c(-c2ccc(O)cc2C)cn2c3c(=O)[nH]c(=O)n(C)c3nc12`, the growth is 102% (inactive).

The values above are taken from PubChem BioAssay (NCI).
